The nature of assay [1]: NCI Yeast Anticancer Drug Screen. Data for the rad50 strain (AID 155).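 Further: 0% = growth of vehicle-only cultures of the same strain.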 Conditions: S. cerevisiae rad50 strain growth inhibition, stronger effect = higher value. In short, it runs like this: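 Genetically altered yeast (DNA repair pathway); compound treatment; growth inhibition vs vehicle ctrl.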
Assay [2] can be described thus: NCI Yeast Anticancer Drug Screen. Data for the mec2-1 strain (AID 157). To be noted: S. cerevisiae mec2-1 strain, stronger effect = higher value. A digest of the protocol: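 Strain: mec2-1 (DNA repair/cell cycle alteration). Compound exposure, then growth measured; inhibition expressed relative to vehicle.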
Assay [3] is described as follows: NCI Yeast Anticancer Drug Screen. Data for the sgs1 mgt1 strain (AID 161).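 Further: 0% = growth of cultures given vehicle only.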 To be noted: S. cerevisiae sgs1 mgt1 strain, stronger effect = higher value. In short, it runs like this: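 Mutant yeast exposed to compound; growth scored against vehicle-only wells.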
Assay [4] can be described thus: NCI Yeast Anticancer Drug Screen. Data for the cln2 rad14 strain (AID 165).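 Further: 0% = growth equal to vehicle treated cultures.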 Conditions: S. cerevisiae cln2 rad14 strain, stronger effect = higher value. A digest of the protocol: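 Compounds are applied to the cln2 rad14 yeast strain, and growth is then compared with that of vehicle-treated cultures to give inhibition.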
Assay [5] in a line: NCI Yeast Anticancer Drug Screen. Data for the bub3 strain (AID 167). To be noted: S. cerevisiae bub3 mutant strain, stronger effect = higher value. In short, it runs like this:
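Yeast carrying a defined mutation is treated with each compound, and growth is compared with that of vehicle-exposed cells to give inhibition.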

Assay [6] can be described thus: NCI Yeast Anticancer Drug Screen. Data for the mlh1 rad18 strain (AID 175). Conditions: S. cerevisiae mlh1 rad18 strain growth inhibition, stronger effect = higher value. In short, it runs like this:
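Read-out is yeast growth inhibition, calculated against vehicle-only controls. The compound was applied to a strain engineered with DNA damage repair alterations.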

[7] abbreviates: at 5.0 µM (retest, dose inferred, filed as 0.5).
The mark [8] stands for this setting: at 50.0 µM (retest, dose inferred, filed as 5.0).

This note sets out measurements from PubChem BioAssay (NCI).

The panel holds about 79,000 compounds, 15% with a hit somewhere; the sample as a whole holds those more often. Values without a mark were called inactive. Activity calls are given as the source filed them. No stated cut-off is given here; in the data, active means growth inhibition above about 70%; inactive means the rest.

For the compound `CCCCCCCCC1OC1CCCCCCCC(=O)OCC1CO1` (configuration not stated), the growth inhibition in assay [1] (setting [7]) was 1%; in assay [1] (setting [8]) it was -11%; in assay [1] (at 50.0 µM), 3.45%; in assay [2] (setting [7]), 1%; in assay [2] (setting [8]) it was -10%; in assay [2] (at 50.0 µM) it was -18.7%. Also, the growth inhibition was 1% in assay [3] (setting [7]); -10% in assay [3] (setting [8]); 8.9% in assay [3] (at 50.0 µM); 5% in assay [4] (setting [7]); 5% in assay [4] (setting [8]); 29.1% in assay [4] (at 50.0 µM). For the same compound, the growth inhibition in assay [5] (setting [7]) was -3%; in assay [5] (setting [8]) it was -16%; in assay [5] (at 50.0 µM), -25.1%; in assay [6] (setting [7]) it was 25%; in assay [6] (setting [8]), -14%; in assay [6] (at 50.0 µM) it was -40.8%.

Regarding `COc1ccc(C2N(Cc3ccc(Cl)cc3)CCN2Cc2ccc(Cl)cc2)cc1`, the growth inhibition in assay [1] (setting [7]) is 9%; in assay [1] (setting [8]), 70% (active); in assay [1] (at 50.0 µM) it was 46.6%; in assay [2] (setting [7]), 9%; in assay [2] (setting [8]), 59%; in assay [2] (at 50.0 µM), 32.2%. For the same compound, the growth inhibition in assay [3] (setting [7]) was 37%; in assay [3] (setting [8]) it was 89% (active); in assay [3] (at 50.0 µM), 71.2% (active); in assay [4] (setting [7]), 21%; in assay [4] (setting [8]), 53%; in assay [4] (at 50.0 µM) it was 69.2%. Moreover, the growth inhibition in assay [5] (setting [7]) is 34%; in assay [5] (setting [8]) it was 91% (active); in assay [5] (at 50.0 µM), 25.9%; in assay [6] (setting [7]), 25%; in assay [6] (setting [8]), 72% (active); in assay [6] (at 50.0 µM), 50.5%.

For the compound `CCCCCOC(=O)C1C(=O)CC(c2ccccc2)C1c1ccccc1` (configuration not stated), the growth inhibition was 1% in assay [1] (setting [7]); 79% (active) in assay [1] (setting [8]); 92.2% (active) in assay [1] (at 50.0 µM); -1% in assay [2] (setting [7]); 63% in assay [2] (setting [8]); 16.6% in assay [2] (at 50.0 µM). The growth inhibition in assay [3] (setting [7]) is -4%; in assay [3] (setting [8]), 67%; in assay [3] (at 50.0 µM), 56.1%; in assay [4] (setting [7]) it was 0%; in assay [4] (setting [8]), 76% (active); in assay [4] (at 50.0 µM), 63.9%. The growth inhibition in assay [5] (setting [7]) was -5%; in assay [5] (setting [8]), 72% (active); in assay [5] (at 50.0 µM) it was 45.5%; in assay [6] (setting [7]), 0%; in assay [6] (setting [8]), 85% (active); in assay [6] (at 50.0 µM), 68.6%.

On to `CCOSc1ccccc1`, for which the growth inhibition in assay [1] (setting [7]) is 3%; in assay [1] (setting [8]), 50%; in assay [1] (at 50.0 µM) it was 34.3%; in assay [2] (setting [7]), 5%; in assay [2] (setting [8]), 63%; in assay [2] (at 50.0 µM) it was 32.7%. In addition, the growth inhibition in assay [3] (setting [7]) is 3%; in assay [3] (setting [8]), 74% (active); in assay [3] (at 50.0 µM), 16.2%; in assay [4] (setting [7]) it was 2%; in assay [4] (setting [8]), 22%; in assay [4] (at 50.0 µM), 16.1%. Besides, the growth inhibition is 0% in assay [5] (setting [7]); 74% (active) in assay [5] (setting [8]); 20.6% in assay [5] (at 50.0 µM); 21% in assay [6] (setting [7]); 93% (active) in assay [6] (setting [8]); 56.7% in assay [6] (at 50.0 µM).

With `CC(CCOP(=O)(O)OCCC(C)CC(C)(C)C)CC(C)(C)C` (configuration not stated), the growth inhibition in assay [1] (setting [7]) was -3%; in assay [1] (setting [8]) it was 20%; in assay [1] (at 50.0 µM) it was 11.8%; in assay [2] (setting [7]), -9%; in assay [2] (setting [8]) it was 13%; in assay [2] (at 50.0 µM), 62.6%. Further, the growth inhibition in assay [3] (setting [7]) was -4%; in assay [3] (setting [8]), 52%; in assay [3] (at 50.0 µM), 35.4%; in assay [4] (setting [7]) it was -2%; in assay [4] (setting [8]) it was 45%; in assay [4] (at 50.0 µM) it was 51%. Besides, the growth inhibition in assay [5] (setting [7]) is -19%; in assay [5] (setting [8]), 10%; in assay [5] (at 50.0 µM) it was 71.4% (active); in assay [6] (setting [7]), 3%; in assay [6] (setting [8]) it was 19%; in assay [6] (at 50.0 µM) it was 47.8%.

Regarding `O=C(Nc1ccc(/C=C/c2ccc(NC(=O)c3cc(S(=O)(=O)O)c4cccnc4c3O)cc2S(=O)(=O)O)c(S(=O)(=O)O)c1)c1cc(S(=O)(=O)O)c2cccnc2c1O`, the growth inhibition in assay [1] (setting [7]) was 19%; in assay [1] (setting [8]) it was 97% (active); in assay [1] (at 50.0 µM), 94.4% (active); in assay [2] (setting [7]), 26%; in assay [2] (setting [8]), 97% (active); in assay [2] (at 50.0 µM), 88.7% (active). The growth inhibition in assay [3] (setting [7]) is 34%; in assay [3] (setting [8]), 97% (active); in assay [3] (at 50.0 µM) it was 93.8% (active); in assay [4] (setting [7]), 9%; in assay [4] (setting [8]) it was 95% (active); in assay [4] (at 50.0 µM) it was 90.2% (active). Besides, the growth inhibition in assay [5] (setting [7]) was 13%; in assay [5] (setting [8]), 98% (active); in assay [5] (at 50.0 µM), 95.9% (active); in assay [6] (setting [7]), 41%; in assay [6] (setting [8]), 97% (active); in assay [6] (at 50.0 µM) it was 91.3% (active).

Turning to `COC(=O)CSc1n[nH]c(-c2ccc(O)c([N+](=O)[O-])c2)n1`, the growth inhibition was 17% in assay [1] (setting [7]); 47% in assay [1] (setting [8]); 53.9% in assay [1] (at 50.0 µM); 31% in assay [2] (setting [7]); 56% in assay [2] (setting [8]); 53.2% in assay [2] (at 50.0 µM). Moreover, the growth inhibition was 25% in assay [3] (setting [7]); 71% (active) in assay [3] (setting [8]); 75.6% (active) in assay [3] (at 50.0 µM); 40% in assay [4] (setting [7]); 57% in assay [4] (setting [8]); 65.5% in assay [4] (at 50.0 µM). Moreover, the growth inhibition in assay [5] (setting [7]) is 35%; in assay [5] (setting [8]), 51%; in assay [5] (at 50.0 µM) it was 53%; in assay [6] (setting [7]), 30%; in assay [6] (setting [8]), 57%; in assay [6] (at 50.0 µM), 57.4%.

With `O=C(NCc1ccccc1)C1C(=O)N(Cc2ccccc2)C(=O)/C1=N/O` (configuration not stated), the growth inhibition in assay [1] (setting [7]) was -16%; in assay [1] (setting [8]) it was -1%; in assay [1] (at 50.0 µM), -17.1%; in assay [2] (setting [7]), 2%; in assay [2] (setting [8]) it was 1%; in assay [2] (at 50.0 µM), 16.8%. The growth inhibition in assay [3] (setting [7]) is -14%; in assay [3] (setting [8]) it was -22%; in assay [3] (at 50.0 µM), 35.2%; in assay [4] (setting [7]), -4%; in assay [4] (setting [8]) it was -1%; in assay [4] (at 50.0 µM) it was -22.5%. The growth inhibition in assay [5] (setting [7]) was 2%; in assay [5] (setting [8]), -1%; in assay [5] (at 50.0 µM) it was 31.6%; in assay [6] (setting [7]) it was -2%; in assay [6] (setting [8]), -3%; in assay [6] (at 50.0 µM) it was 12.8%.

`CCNC(=S)N/N=C/c1ccccn1`: the growth inhibition in assay [1] (setting [7]) is -15%; in assay [1] (setting [8]), 95% (active); in assay [1] (at 50.0 µM) it was 81.5% (active); in assay [2] (setting [7]), -42%; in assay [2] (setting [8]) it was 92% (active); in assay [2] (at 50.0 µM), 84% (active). Also, the growth inhibition in assay [3] (setting [7]) was -29%; in assay [3] (setting [8]) it was 95% (active); in assay [3] (at 50.0 µM), 78.2% (active); in assay [4] (setting [7]), -21%; in assay [4] (setting [8]) it was 95% (active); in assay [4] (at 50.0 µM), 81.2% (active). Moreover, the growth inhibition is -15% in assay [5] (setting [7]); 95% (active) in assay [5] (setting [8]); 82.5% (active) in assay [5] (at 50.0 µM); -33% in assay [6] (setting [7]); 97% (active) in assay [6] (setting [8]); 76.5% (active) in assay [6] (at 50.0 µM).
